Bioassay records from PubChem.
Sampled rows, rich in hits. Any-hit rate of the full collection: about 0.48%.
TLR4-MyD88 inh: TLR4-MyD88 interaction inhibition | actives 0.06% (n = 16,000) | O00206 | inhibition, % at 10 µM | Cell-based TLR4-MyD88 binding inhibition assay | AID 811; in the data active = inhibition above about 45%
KOR antag MB: antagonists of human kappa opioid receptor OPRK1, Maybridge library; OPRK1 cells, antagonist mode, fluorescence readout; P41145; actives 0.4% (n = 16,000); inhibition, % at 9 µM; in the data active = inhibition above about 50%
An asterisk follows results filed as active.

SMILES	TLR4-MyD88 inh	KOR antag MB
O=[N+]([O-])/C=C/c1ccc(OCc2ccccc2)cc1	-6	62*
COc1cc(CCC(C)=O)ccc1OC(=O)N(C)C	26	-8
CN(C)Cc1c[nH]c2ccc(OCc3ccccc3)cc12	-9	24
